Reference: PubChem BioAssay (NCI)
This is part of a sample that, as a whole, favours compounds with a hit. Of some 83,000 tested, about 20% had one in any assay.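 Cell lines were cultured in 96-well plates, exposed to a single compound concentration, and assessed for percent growth 48 hours later.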 Unmarked numbers belong to inactive results. Activity calls are given as the source filed them. How the source made its calls: active means growth percent below 10; inactive means the rest.

Tests used:
Assay in all cases: NCI-60 one-dose screen, 48 h (100 = growth as untreated, 0 = no growth, -100 = all killed)
Details in all cases: 10 µM unless noted
DU-145 prostate = test system: DU-145 prostate
K-562 leukemia = test system: K-562 leukemia
MALME-3M melanoma = test system: MALME-3M melanoma
MDA-MB-231 breast = test system: MDA-MB-231 breast
RXF 393 renal = test system: RXF 393 renal
SF-268 CNS = test system: SF-268 CNS
SF-295 CNS = test system: SF-295 CNS
SF-539 CNS = test system: SF-539 CNS
UACC-257 melanoma = test system: UACC-257 melanoma
M14 melanoma = test system: M14 melanoma

Row | Structure (SMILES) | growth (DU-145 prostate) | growth (K-562 leukemia) | growth (MALME-3M melanoma) | growth (MDA-MB-231 breast) | growth (RXF 393 renal) | growth (SF-268 CNS) | growth (SF-295 CNS) | growth (SF-539 CNS) | growth (UACC-257 melanoma) | growth (M14 melanoma)
1 | NCCCNc1nc2ccc(Cl)cc2c2c(=O)c3cc(F)ccc3sc12 | 24.4% | -38.7% (active) | 103% | 3.44% (active) | 62.3% | 53.2% | 103% | 70.7% | 98.3% | 55%
2 | CCN1C(=O)N(CC)C2Nn3c(s/c(=C4\C(=O)N(CC(C)C)c5ccccc54)c3=O)=NC21 (stereo not given) | 34.5% | 15.6% | 70% | 19.6% | -3.71% (active) | 66.1% | 42.4% | 7.6% (active) | 87.5% | 18.9%
3 | c1ccc(-c2nc3nonc3nc2-c2ccccc2)cc1 | 68.2% | 52.4% | 55.4% | 43.9% | 51.1% | 62.9% | 72.3% | 79.1% | 63.3% | 84.9%
4 | CC(=O)CC(c1ccccc1)c1c(C)[nH]c2ccccc12 (stereo not given) | 110% | 87.2% | 100% | 103% | 104% | 94.8% | 102% | 93.4% | 94.8% | 94.4%
5 | COc1ccc2nc(NCCCNCCO)c3sc4ccc(F)cc4c(=O)c3c2c1 | -49.7% (active) | -36.8% (active) | 91.8% | -26.7% (active) | 44.4% | 47.2% | 84.6% | -88.9% (active) | 95.4% | -57.1% (active)
6 | CCc1ccc(Oc2c(-c3ccc(OCCc4cccc(C(F)(F)F)c4)cc3O)n[nH]c2C(F)(F)F)cc1 | 25.6% | 7.94% (active) | 48.8% | 50.2% | 80.7% | 47.7% | 87.6% | 74% | 56.6% | 59.1%
7 | COc1ccc2c(c1)nc(NNC(=O)c1cnccn1)c1cccn12 | 31.1% | 13.9% | 46.3% | 30.4% | 48% | 30.4% | 13.6% | 23.5% | 25.7% | 8.27% (active)
8 | Cn1cc(-c2ccc3cc(-c4ccc(CC(=O)Nc5cc(C(C)(C)C)nn5C)cc4)cnc3c2)cn1 | 14.8% | 13.8% | -9.19% (active) | -15% (active) | -18.6% (active) | 17.4% | 16.7% | 15.7% | 13.1% | 11.1%
9 | CCOC(=O)c1cn2ncnc(Oc3ccc(NC(=O)NCCN(CC)CC)c(Cl)c3)c2c1C | 90.5% | -9.77% (active) | 22.3% | 59.8% | 41% | 65% | 92% | 50.7% | -41.7% (active) | -64.4% (active)
10 | Cc1ccc(-c2nc(SCC(=O)Nc3nc(-c4ccc(Cl)cc4)cs3)[nH]c(=O)c2C#N)cc1 | 103% | 97.1% | 109% | 110% | 114% | 98.1% | 101% | 117% | 88% | 91.7%
11 | Cc1ccc(S(=O)(=O)Oc2ccc(NC(=O)c3ccc(Cl)cc3)cc2)cc1 | 105% | 92.8% | 100% | 97% | 115% | 94.4% | 93.4% | 93.7% | 111% | 94.3%
12 | O=C(Cc1ccc(F)c(Cl)c1)Nc1cc(C2(C(F)(F)F)CC2)nn1CC1CCCCC1 | 20.9% | 11.1% | -24.1% (active) | -60.3% (active) | -28.7% (active) | 9.97% (active) | 1.21% (active) | 8.62% (active) | -9.88% (active) | 17.1%
13 | Cc1cc(Cl)ccc1NS(=O)(=O)c1ccc(-c2cnc(C3CC3)o2)cc1 | 21% | 9.89% (active) | 68% | 26.2% | 16.2% | 47% | 16.9% | -19.1% (active) | 69.4% | 10.2%
14 | O=C(CCN1C(=O)/C(=C/c2ccc(O)cc2)SC1=S)Nc1ccccc1 | 110% | 81.8% | 95.4% | 91.1% | 103% | 93.5% | 91% | 97.8% | 104% | 97.4%
15 | O=c1c2cccc(Cl)c2sc2c(NCCCNCCO)nc3ccccc3c12 | 13.9% | -48.1% (active) | 77.8% | -25.3% (active) | 50.3% | 42.1% | 73.9% | 27.4% | 97% | -72.7% (active)
16 | COc1cc(C(=O)N/N=C/c2cc3cc(OCc4ccccc4)ccc3nc2OC)cc(OC)c1OC | 102% | 74.6% | 110% | 94.7% | 79.6% | 79.7% | 98.4% | 85.8% | 79.2% | 83.4%
17 | CN1CCN(c2ccc(-c3ccc4ncc(C#N)c(Nc5ccc(F)c(Cl)c5)c4c3)cn2)CC1 | 27.5% | 17.3% | 27.9% | 77.2% | 27.3% | 47.7% | 71.5% | 60.2% | 34% | 30.5%
18 | COc1ccc(OC)c(/C=C/C(=O)N/N=C/c2ccccc2)c1 | 72.5% | 21.2% | 59% | 71.8% | 45.4% | 60.7% | 48.5% | 51.8% | 51.3% | 27.8%
19 | COc1ccc(-c2nc(NN)c3c(C)nn(-c4ccc(F)cc4)c3n2)cc1 | 37.9% | 17.8% | 61.5% | 53.1% | 51% | 46.3% | 27.8% | 36.2% | 45.3% | 26.4%
20 | Cc1ncc(C(=O)Nc2ccc(CN3CCN(C)CC3)c(C(F)(F)F)c2)cc1C#Cc1ccc(N)nc1 | 18.1% | 5.34% (active) | -88.9% (active) | -64.3% (active) | -60.2% (active) | -11.9% (active) | 18.5% | -39.3% (active) | 0.961% (active) | -56.8% (active)
21 | CCc1cccc2c1S/C(=C/c1ccc(Cl)cc1)C2=O | 107% | 80.1% | 87.5% | 87.6% | 105% | 93% | 96.7% | 89.1% | 105% | 99.1%
22 | COc1cccc(Oc2ccccc2NC(=O)CNC(=O)c2cccc3ccccc23)c1 | 5.14% [5 µM] (active) | 11.8% [5 µM] | 51.3% [5 µM] | 7.29% [5 µM] (active) | 52.4% [5 µM] | 34.6% [5 µM] | 14.6% [5 µM] | -7.85% [5 µM] (active) | 83.6% [5 µM] | -6.36% [5 µM] (active)
23 | COc1ccc(/C=N/Nc2cc(=O)[nH]c3ccc(Cl)cc23)cc1 | 64.7% | 20.9% | 46% | 71.3% | 85.6% | 58.9% | 72.6% | 97.2% | 81.7% | 54.8%
24 | N#C/C(=C\c1cccc2cnccc12)n1nnc2cccc(F)c21 | 2.26% (active) | 11.9% | 22.6% | 31.7% | -2.13% (active) | 67.4% | 93.4% | 36.6% | 52.1% | 35.1%
25 | Cc1cc(=O)[nH]c(=O)n1Cc1cn(-c2c3ccccc3nc3ccccc23)nn1 | 15.7% | 7.13% (active) | 93.6% | 77.3% | 90.7% | 90.4% | 102% | 98.9% | 67% | 97.8%
26 | O=c1c2cc(C(F)(F)F)ccc2sc2c(NCCCNCCO)nc3ccccc3c12 | -71.6% (active) | -47.1% (active) | 75.2% | -58.7% (active) | 42.6% | 36.6% | 42.7% | -79.1% (active) | 92% | -38.9% (active)
27 | C=C1CC[C@H](C(C)C)[C@@H]2[C@H]1[C@H]1CC(=C)[C@@H](O)CC[C@@](C)(O)[C@@H]2O1 | 102% | 97.8% | 98% | 105% | 108% | 94.7% | 98.4% | 98.1% | 86.2% | 98.6%
